Assay outcomes: PubChem BioAssay, National Center for Advancing Translational Sciences (NCATS)
The list is not random: actives were taken first. Their share in the collection is about 12%.
HP1b binding inh – inhibitors of HP1-beta chromodomain binding to methylated histone tails | 0.56% of 390,000 active | AlphaScreen HP1-beta / biotin-H3K9me3 peptide binding | Potency, µM (titrated, usually from 114 µM), for the others: at the top dose activity change, negative = inhibition, hits mostly inhibitors; note: nearly all actives have a fitted effect of over 70% in size
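HP1-beta protein (50 nM final) preincubated 30 min at room temperature with biotinylated H3(1-18)K9me3 peptide (50 nM) in PBS pH 7.4, 0.01% Tween-20, then compound added for 30 min. AlphaScreen streptavidin donor/nickel chelate acceptor beads (10 ug/mL final), 30 min dark, luminescence read.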
JMJD2A Tudor – inhibitors of human JMJD2A Tudor domain; O75164; AlphaScreen JMJD2A-Tudor / H3K4me3 peptide binding; Potency, µM (titrated, usually from 114 µM), inactives show top-dose activity change, negative = inhibition, actives largely listed as inhibitors; 4.4% of 390,000 active; AID 504339; note: % is set by controls: 0 for no effect and ±100 for the full control effect; nearly all actives have a fitted effect of over 50% in size
Sfp PPTase inh – blocks B. subtilis Sfp PPTase activity | Q9F4F7 | 3.5% of 310,000 active | Biochemical Sfp PPTase activity, qHTS | Potency, µM, for inactives: largest response in the series, negative = inhibition, hits mostly inhibitors | AID 1490;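 note: the enzyme is Sfp with the accession as filed and its product quenches rhodamine fluorescence; 0% = enzyme reaction without inhibitor and -100% = no enzyme wells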
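Fluorescence-quenching assay with 15 nM Sfp, 5 uM rhodamine-CoA and 12.5 uM BHQ-2-labelled ybbR peptide in pH 7.6 Hepes/MgCl2 buffer. Enzyme was pre-incubated with compound for 15 min at room temperature. Rate was taken from the 30-min fluorescence change (525/598 nm).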
G9a inh – inhibitors of human histone lysine methyltransferase G9a. Q96KQ7. G9a H3K9 monomethylation, AlphaScreen, 2 h. Potency, µM (series often up to 102 µM), without a hit: at the highest dose activity, negative = inhibition, hits mostly inhibitors. 8.8% of 350,000 active; note: % is set by controls: 0 for no effect and ±100 for the full control effect; nearly all actives have a fitted effect of over 75% in size
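Methyltransferase reactions run at room temperature for 2 h (20 nM enzyme, 500 nM biotin-H3K9 peptide, 20 uM SAM) after a 15 min compound preincubation; product detected by AlphaScreen beads and anti-H3K9me1 antibody.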
BAZ2B inh – inhibitors of human BAZ2B bromodomain; Q9UIF8; AlphaScreen BAZ2B-H3K14Ac peptide displacement; Potency, µM (series often up to 114 µM), for the others: at the highest dose activity change, negative = inhibition, hits mostly inhibitors; 4.4% of 360,000 active; note: % is set by controls: 0 for no effect and ±100 for the full control effect; nearly all actives have a fitted effect of over 60% in size
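Inhibition is scored as reduced AlphaScreen emission. The BAZ2B/b-H3(5-23)K14Ac complex (50 nM each) in PBS pH 7.4, 0.01% Tween-20 meets compound (up to 110 uM) for 30 min at RT before bead addition.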
PLK1 PBD inh – inhibitors of human PLK1 polo-box domain binding; P53350; Plk1 PBD binding of FITC phosphopeptide, fluorescence polarization; Potency, µM, without a hit: max response, negative = inhibition, hits mostly inhibitors; 2.8% of 360,000 active; note: series mostly up to about 57 µM; % is set by controls: 0 for no effect and ±100 for the full control effect; nearly all actives have a fitted effect of over 65% in size
Target sequence (P53350 whole entry, looked up, the tested form may be a part): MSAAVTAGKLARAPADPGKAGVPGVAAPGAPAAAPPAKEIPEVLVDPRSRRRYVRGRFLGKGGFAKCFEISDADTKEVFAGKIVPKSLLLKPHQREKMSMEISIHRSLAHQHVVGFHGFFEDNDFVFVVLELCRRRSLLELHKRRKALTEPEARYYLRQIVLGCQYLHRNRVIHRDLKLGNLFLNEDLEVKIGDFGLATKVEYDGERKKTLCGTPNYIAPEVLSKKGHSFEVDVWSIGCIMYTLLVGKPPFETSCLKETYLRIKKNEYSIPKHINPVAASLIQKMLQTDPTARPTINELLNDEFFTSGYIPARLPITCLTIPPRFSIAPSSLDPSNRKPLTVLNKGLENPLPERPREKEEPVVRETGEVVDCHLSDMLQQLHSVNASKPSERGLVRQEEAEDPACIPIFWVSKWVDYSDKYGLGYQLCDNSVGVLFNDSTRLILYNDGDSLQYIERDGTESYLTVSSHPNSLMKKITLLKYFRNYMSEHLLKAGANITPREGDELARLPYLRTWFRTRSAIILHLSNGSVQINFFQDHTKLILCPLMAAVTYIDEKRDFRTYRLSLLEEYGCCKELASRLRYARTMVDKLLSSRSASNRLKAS
Starred values were filed as active, the others as inactive; u = inconclusive; x = no result shown; ! = a repeat was not active; [ ] = dose if it differs, or a comment. Calls come from the whole dose curve; as a rule, active = well fitted curve in the direction sought with a large enough effect; inconclusive = small, poorly fitted or top-dose-only effect, or another doubt; inactive = no such curve, though single readings can be large; an effect the other way counts as inactive or inconclusive. Potency is the fitted concentration of half-maximal effect.

SMILES	HP1b binding inh	JMJD2A Tudor	Sfp PPTase inh	G9a inh	BAZ2B inh	PLK1 PBD inh
COC(=O)CSc1nnc(-c2sc3ccccc3c2Cl)o1	51%	10%	-12%	13µM*	-15%	-9%
CCc1nccn1S(=O)(=O)c1ccc2ccc(C)cc2c1	25%	-6%	-6%	u	7%	-11%
Oc1cc2c(cc1O)C(c1ccccc1)CNCC2 (stereo not given)	u	32µM*	79µM*!	6.7µM*	x	2%
Nc1ncnc2c1ncn2[C@@H]1O[C@H](COP(=O)(O)OP(=O)(O)OP(=O)(O)OP(=O)(O)OC[C@@H]2O[C@H](n3cnc4c(N)ncnc43)[C@@H](O)[C@H]2O)[C@@H](O)[C@H]1O	x	x	12%	25µM*!	x	x
O=c1c(-c2cc(-c3ccc(F)cc3)nc3c2COc2ccc(Cl)cc2-3)coc2ccc(F)cc12	9%	-15%	x	11%[59 µM]	-26%	x
COc1ccc(NC(=O)C2CCCN2C(=O)Oc2ccccc2)cc1 (stereo not given)	19%	-11%	23%	5%	-24%	-3%
COc1ccc(CCNCC(=O)Nc2ccc(C(=O)N3CCCCC3)cc2)cc1	u	1.4µM*	u	8.9µM*	40µM*	-4%
COc1ccc(CCNc2nc(SCc3ccccc3F)nc3ccccc23)cc1OC	47%	-6%	x	1%[59 µM]	5%	x
COc1cc(/C=N/N2CCN(Cc3ccccc3)CC2)cc(OC)c1OC(C)=O	-8%	u	1%	50µM*	u	-18%
CC(C)CN1CC[C@@]2(CCCN(C(=O)c3ccco3)C2)C1	x	x	14%	3%[12.7 µM]	x	x
CN(CCOc1ccccc1)CC(=O)Nc1cccc(Br)c1	-14%	1.6µM*	-41%	11µM*	u	4%
COc1ccc(CCN(C)C(=O)CSc2nnc(C3CC3)n2N)cc1OC	28%	-1%	x	40µM*	-5%	u
COc1ccccc1N1CCN(C(=O)c2ccc(CN3CCOCC3)cc2)CC1	21%	-16%	24%	-5%	4%	2%
Cc1nnc(N2C(=O)C(=O)/C(=C(/O)c3ccc4c(c3)OCCO4)C2c2ccc(F)cc2)s1 (stereo not given)	80%	-18%	2%	45µM*	-25%[57.1 µM]	-28%
Cc1c2cnn(CC(=O)NCc3ccc(F)cc3)c(=O)c2c(C)n1Cc1ccccc1Cl	42%	-3%	x	3%[59 µM]	-8%	x
CCC(=O)Nc1sc2c(c1C(=O)Nc1ccc(Br)cc1)CCCCC2	22%	u	x	u	-18%	x
CCOc1ccc(NC(=O)c2c(NCc3cccs3)sc3c2CCC(C)C3)cc1 (stereo not given)	26%	u	x	u	-38%	x
Cc1cc2nnc(SCc3ccc(F)cc3)n2c2ccccc12	28%	-18%	x	-9%[59 µM]	0%	x
CCCC(=Nc1ccccc1OC)C1=C(O)CC(c2ccccc2)CC1=O (stereo not given)	22%	-6%	-7%	u	-38%	6%
CC(=O)c1sc(NC(=O)c2ccc(Cn3cc(Br)cn3)o2)nc1C	16%	-14%	12%	45µM*	-8%	-22%
O=C(N/N=C\c1ccc(Br)o1)C1COc2ccccc2O1 (stereo not given)	u	40µM*	-1%	u	50µM*	17µM*
CCOCCCNC(=S)N(CCN(C)C)Cc1cc2cc3c(cc2[nH]c1=O)OCCO3	44%	-7%	-25%	50µM*	-34%	-7%
COc1cc(/C=N/NC(=O)CC#N)cc(Br)c1O	u	35µM*	0%	1%	50µM*	11µM*
CON(C)S(=O)(=O)c1cccc(C(=O)Nc2cccc(S(=O)(=O)NC3=NCCCCC3)c2)c1	33%	-13%	x	x	x	3%
COc1ccc(C(=O)N2CCC(c3nc(-c4ccc(S(=O)(=O)N5CCCC5)cc4)no3)CC2)cc1	44%	-12%	x	-2%[59 µM]	-15%	x
SMILES	HP1b binding inh	JMJD2A Tudor	Sfp PPTase inh	G9a inh	BAZ2B inh	PLK1 PBD inh
C[C@H](CO)N1C[C@H](C)[C@@H](CN(C)Cc2ccc3c(c2)OCO3)Oc2c(NS(=O)(=O)c3cn(C)cn3)cccc2C1=O	29%	-23%	x	x	x	-1%
COc1ccc(N2CCN(C(=O)CSc3n[nH]c(-c4ccccc4)n3)CC2)cc1	9%[57 µM]	-34%	x	16µM*	-26%	x
COc1ccc(/C(O)=C2\C(=O)C(=O)N(c3cc(C)on3)C2c2cccc(OC)c2OC)cc1C (stereo not given)	40%	-4%	17%	50µM*	u	-4%
CCN(CCCNC(=O)c1c(C)cc(=O)oc1C)c1cccc(C)c1	3%	u	-22%	13µM*	u	-7%
COc1ccc(C2=Nn3c(nnc3-c3ccccc3OC)SC2)cc1OC	10%	-10%	6%	24%	-4%	-5%
COC(=O)C(Cc1ccc(O)cc1)NC(=O)CCc1nc2ccccc2s1 (stereo not given)	0%	-10%	-4%	40µM*	-38%	-16%
C=CC[n+]1c(-c2ccc(OCC)cc2)csc1NNC(=O)Nc1ccccc1	14µM*	22µM*	-17%	u	10µM*	-9%
COc1nc(C)cc(C)c1S(=O)(=O)c1ccccc1	44%	-3%	15%	3%	43%	-13%
CCCCN1CCc2c([nH]c3c(C)cccc23)C1=O	u	20µM*	-12%	-23%[59 µM]	-20%	3.4µM*
Nc1nnc(CSCc2ccc(Cl)cc2Cl)s1	9%	-4%	15%	u	4%	19µM*
Cc1cccc(CN2CCN(C3CN(Cc4cn(Cc5ccccc5C(F)(F)F)nn4)S(=O)(=O)C3)CC2)c1 (stereo not given)	x	x	x	x	x	2%
CCCCn1c(N2CCC(Cc3ccccc3)CC2)nc2c1c(=O)[nH]c(=O)n2C	u	50µM*	u	u	u	-14%
CC(C)c1ccc(-c2csc(NC(=O)c3cccs3)c2C(=O)O)cc1	63%	-28%	13%	-38%	0%	34µM*
Clc1ccc(C(Cn2ccnc2)OCc2c(Cl)cccc2Cl)c(Cl)c1 (stereo not given)	-25%	u	x	7.9µM*	32µM*	-4%
O=C1OCCC1Sc1nnc(-c2ccccc2)o1 (stereo not given)	24%	-13%	8%	2%	-2%	-8%
CN1CCN(C(=O)c2ccc3c(=O)n(Cc4ccco4)c(=S)[nH]c3c2)CC1	17%	13µM*	-5%	45µM*	-5%	-7%
O=C(Nc1ccccc1)c1cccc(N2C(=O)CCC2=O)c1	40%	-9%	8%	u	10%	-2%
COC(=O)c1ccc(N2NC(=O)/C(=C/c3cc(OC)c(OC)c(OC)c3)C2=O)cc1	19%	-10%	u	-12%[2.33 µM]	-30%	8.4µM*
CCCC(=O)Nc1ccc(C(=O)NCc2ccccc2Cl)cc1	12%	-16%	15%	11%[59 µM]	1%	0%
